# Screening results: PubChem, National Center for Advancing Translational Sciences (NCATS)
# TRPML1 ag = qHTS for Agonists of the Human Mucolipin Transient Receptor Potential 1 (TRPML1) | AID 624414, 2012 | TRPML1-expressing cells, Ca2+ dye fluorescence, FDSS | Mucolipin-1 (Homo sapiens), Q9GZU1 | activation, % (no concentration beside the values) | hit rate 0.12% among 410,000; in the data active = activation above about 50%; inconclusive = mostly about 30% to 49%; also: 0% is about no effect
#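 In this qHTS format, compounds were pin-transferred onto Ca8-dye-loaded TRPML1-DL cells induced with Tet overnight, and intracellular Ca2+ fluorescence was recorded kinetically for 110 s after a 10 s baseline. A subsequent 4uM final 54-4 (EC80) addition followed by a second 110 s read served as the antagonist phase.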
# TRPML1 inh = qHTS for Inhibitors of the Human Mucolipin Transient Receptor Potential 1 (TRPML1); Mucolipin-1 (Homo sapiens), Q9GZU1; TRPML1-inducible cells, Ca2+ dye fluorescence, FDSS; hits give low values; inhibition of EC80 agonist-evoked calcium signal; activity change, negative = inhibition, % (test concentration not listed); hit rate 0.02% among 390,000; in the data active = activity change below about -50%; inconclusive = between about -30% and that limit;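 also: stimulus is agonist 54-4 at its EC80 concentration; % is scaled to controls: 0 for no effect and ±100 for the full control effect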
#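 TRPML1-DL cells, Tet-induced overnight (~16 h, 37 °C) at 1,500 cells/well, were loaded with Ca8 no-wash dye plus quencher for 45-90 min at room temperature. Compounds were pinned during FDSS kinetic reading; agonist 54-4 at EC80 (4 uM final) then added.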
# GLP-1R agonist = qHTS of GLP-1 Receptor Agonists. Glucagon-like peptide 1 receptor (Homo sapiens), P43220. HEK293 GLP-1R CRE-luciferase, luminescence, 4-6 h; cells express a hypersensitive GLP-1R form. Potency, µM (top dose mostly 45.6 µM), inactives show at the highest dose activation, usual class: activators. hit rate 0.007% among 380,000. AID 624172, 2012; also: potency is read from the fitted curve at half-maximal effect; % of control where 0% means no effect
# Target sequence (P43220 whole entry, looked up): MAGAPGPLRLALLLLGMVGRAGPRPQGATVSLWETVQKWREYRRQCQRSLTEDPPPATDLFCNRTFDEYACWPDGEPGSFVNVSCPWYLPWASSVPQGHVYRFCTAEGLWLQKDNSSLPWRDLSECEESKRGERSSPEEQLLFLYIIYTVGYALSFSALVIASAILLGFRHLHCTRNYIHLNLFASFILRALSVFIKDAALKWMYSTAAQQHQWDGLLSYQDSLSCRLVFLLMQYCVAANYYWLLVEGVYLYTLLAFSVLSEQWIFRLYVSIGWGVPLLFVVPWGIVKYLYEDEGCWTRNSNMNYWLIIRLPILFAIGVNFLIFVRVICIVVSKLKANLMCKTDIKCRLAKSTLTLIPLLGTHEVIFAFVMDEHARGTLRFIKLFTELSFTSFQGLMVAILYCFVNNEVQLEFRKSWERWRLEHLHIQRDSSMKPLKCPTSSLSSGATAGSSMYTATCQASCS
# GLP1R inv ag = qHTS of GLP-1 Receptor Inverse Agonists (Inhibition Mode); Glucagon-like peptide 1 receptor (Homo sapiens), P43220; Potency, µM (top dose mostly 38.3 µM), for inactives: top-dose activity change, negative = inhibition, hits mostly inhibitors; HEK293 GLP-1R CRE-luciferase, luminescence, 24 h; GLP-1R form is constitutively active; AID 624417, 2012; hit rate 1.6% among 410,000; also: potency is read from the fitted curve at half-maximal effect; % is scaled to controls: 0 for no effect and ±100 for the full control effect; nearly all actives have a fitted effect of over 55% in size
#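 Readout was luciferase luminescence, measured 12 min after detection reagent at room temperature. Beforehand, GLP-1R reporter HEK293 cells had sat 12 h, then received compounds for 24 hr at 37 deg C.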
# HEK293 tox = qHTS of GLP-1 Receptor Inverse Agonists: Cytotox Screen | HEK293 cAMP-luciferase reporter cells, luminescence, 24 h | hit rate 0.13% among 410,000 | Potency, µM (doses to about 38.3 µM), inactives show at the highest dose activity change, negative = inhibition, most hits filed as inhibitors;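 also: loss of luciferase light is scored as toxicity; potency is read from the fitted curve at half-maximal effect; % is scaled to controls: 0 for no effect and ±100 for the full control effect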
#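 Quantitative HTS format, 1536 wells, 200 cells/uL seeded. Compounds: 23 nL, 24 h, 37 °C. Detection: luciferase reagent, luminescence at 12 min RT; decreased signal taken as cytotoxic.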
# An asterisk follows results filed as active; ? = inconclusive; nt = no result shown; ! = repeats disagree. An excerpt weighted towards active compounds, which were near 1.8% of everything screened. Unless noted, calls follow the shape of the dose curve; as a rule, active = well fitted curve in the direction sought with a large enough effect; inconclusive = small, poorly fitted or top-dose-only effect, or another doubt; inactive = no such curve, though single readings can be large; an effect the other way counts as inactive or inconclusive.
SMILES,TRPML1 ag,TRPML1 inh,GLP-1R agonist,GLP1R inv ag,HEK293 tox
CC(Oc1ccc(F)cc1)C(=O)Nc1sc2c(c1C(=O)NCc1cccnc1)CCCC2 (configuration not stated),1,52,1%,10µM*,-24%
Oc1ccc(-c2nc3ccc4ccccc4c3c3c2CCC3)cc1O,0,-1,-11%,4µM*,?
CCCn1nnc(NC(=O)c2ccc(-c3cccc(Cl)c3)o2)n1,0,24,-3%,-28%,?
CCCCCCOc1ccc(NC(=O)CC2C(=O)N(CC)C(=S)N2Cc2ccco2)cc1 (configuration not stated),1,-15,-5%,7.1µM*,?
COc1ccc(OCCCCn2c(C3CC(=O)N(c4cccc(Cl)c4)C3)nc3ccccc32)cc1 (configuration not stated),2,6,nt,10µM*,1%
COc1ccc(C(=O)NNC(=S)NC(=O)C(C)(C)C)cc1,51*,32,5%,-27%,-18%
COc1ccccc1-c1ccc2c(c1)C(C)(Cc1cc(Cl)ccc1C(F)(F)F)C(=O)N2 (configuration not stated),-1,nt,-7%,?,?
CCOC(=O)c1c2c(n(Cc3ccccc3)c1C)C(=O)C(=O)c1ccccc1-2,1,?,-22%,?,5µM*
CCCCc1ccc(NC(=O)c2ccc(=O)n(Cc3cccc(C)c3)c2)cc1,2,40,-5%,7.1µM*,-22%
Cc1ccc(O)c(C(=O)c2cc(C#N)c(=O)n(-c3c(C)n(C)n(-c4ccccc4)c3=O)c2)c1,0,6,5%,0%,0%
O=[N+]([O-])c1cccc(C=NNc2ccccc2)c1,1,10,-2%,?,0%
Cc1cccc(-c2noc(-c3cccnc3NCc3ccco3)n2)c1,1,-2,nt,57%,0%
O=C(CCCn1c(=O)c2ccccc2n(Cc2cccc(F)c2)c1=O)NCc1ccccc1Cl,-1,-6,-2%,-13%,-2%
CCN(CC)CCCNC(=O)c1cc(-c2ccc(Cl)c(Cl)c2)on1,1,-2,-14%,5.6µM*,?
COCCN(Cc1ccccc1)C(=O)c1cccc(S(=O)(=O)N2CCN(Cc3ccccc3)CC2)c1,1,7,4%,14µM*,2%
c1ccc2c(c1)CCN(c1nc(CN3CCOCC3)nc3sc4c(c13)CCCC4)C2,2,58,21%,8.9µM*,4%
CCCNCc1cc(Br)ccc1OCC(=O)NCCc1ccccc1,1,-7,-5%,-70%,?
CN(CC(=O)Nc1ccc(OC(F)(F)F)cc1)C(=O)Cc1cccs1,-1,14,4%,11µM*,-3%
COC(=O)c1ccc(NC(=S)NC2CC2)cc1,1,8,10%,13%,-4%
Cc1ccc(C(=O)NC2(C(F)(F)F)NC(=O)N(c3ccc(Cl)cc3)C2=O)cc1 (configuration not stated),-1,-6,-4%,5.6µM*,-10%
COc1ccc(Cl)cc1NC(=O)CN(C)CC(=O)Nc1ccccc1-c1ccccc1,0,-7,1%,?,?
Cc1cc(C)c(OCCOCCN2CCNCC2)c(C)c1,0,4,1%,10µM*,1%
Cc1cccc(C)c1OC(=O)CCN1C(=O)C2C3C=CC(C4CC34)C2C1=O (configuration not stated),0,17,2%,7.1µM*,4%
COc1cc(CNn2cnnc2)ccc1OCC(=O)NC1CCCCC1,0,-4,9%,22%,2%
C=C1NN(C(C)C(=O)O)C(=O)N1c1ccc(OCc2ccccc2)cc1 (configuration not stated),0,nt,nt,nt,nt
SMILES,TRPML1 ag,TRPML1 inh,GLP-1R agonist,GLP1R inv ag,HEK293 tox
CCCOC(=O)/C(=C\C=C\c1ccccc1)NC(=O)c1ccccc1,4,-12,22%,2.5µM*,10%
Cc1ccccc1-c1nc(-c2ccccn2)no1,0,11,-8%,?,-5%
CCOc1ccc(C(=O)CCC(=O)Nc2ccc(C)c(S(=O)(=O)N3CCCCC3)c2)cc1,3,-9,10%,?,8%
Cc1ccc2c(CC(=O)Nc3ccc(S(=O)(=O)N4CCCC(C)C4)cc3)coc2c1 (configuration not stated),1,-17,nt,10µM*,-19%
CC1NC(=O)COC1c1ccccc1 (configuration not stated),0,16,5%,2%,4%
O=C1CCCCC1C(O)(C(=O)c1ccccc1)c1ccccc1 (configuration not stated),0,31,1%,10µM*,1%
COc1ccc(Cl)cc1NC(=O)CN(C)CC(=O)Nc1ccc(C)cc1Br,2,-4,21%,7.9µM*,-11%
NCC/C=C1/c2ccccc2CSc2ccccc21,2,55,-2%,3.2µM*,?
C/C(=N\NC(=O)C(c1ccccc1)c1ccccc1)c1ccccn1,1,17,-10%,2.8µM*,?
COC1=C(OC)C(=O)C(CC=C(C)CCC=C(C)CCC=C(C)CCC=C(C)CCC=C(C)CCC=C(C)CCC=C(C)CCC=C(C)CCC=C(C)CCC=C(C)C)=C(C)C1=O,nt,nt,2%,nt,nt
O=C(Nc1ccc(Cl)cc1)NC1CCCCC1,1,10,4%,-2%,3%
CCC(COC)NCc1cn(-c2ccc(OC)cc2)nc1-c1cccc(F)c1 (configuration not stated),0,8,4%,4.5µM*,?
COc1cc(SC)ccc1C(=O)Nc1ccc(Br)cn1,0,-2,-6%,?,2%
CCOc1ccc(C(=O)NCC(c2cccs2)S(=O)(=O)c2ccccc2)cc1 (configuration not stated),1,-3,nt,?,2%
Cc1onc(-c2ccccc2)c1C(=O)NC(C)c1ccccc1 (configuration not stated),1,13,6%,-37%,5%
Cc1cc(N/N=C/c2ccccc2)nc(NCc2ccccc2)n1,2,19,-6%,?,-32%
Cc1ccc(C)c(OCc2cc(C(=O)N3CCN(C4CCCCC4)CC3)no2)c1,0,10,9%,?,3%
